High-throughput results: PubChem, The Scripps Research Institute Molecular Screening Center
Only some compounds are listed: those with a hit (about 3.5% of all), similar ones and a draw of the others.
MITF inh – blocks human microphthalmia-associated transcription factor | O75030 | AlphaScreen MITF homodimerization, bead proximity signal | inhibition, % at 2.6 µM | hit rate 0.91% among 650,000 | AID 1259374; in the data active = inhibition above about 50%;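 note: 0% = vehicle wells with protein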
Target sequence (O75030 whole entry, looked up): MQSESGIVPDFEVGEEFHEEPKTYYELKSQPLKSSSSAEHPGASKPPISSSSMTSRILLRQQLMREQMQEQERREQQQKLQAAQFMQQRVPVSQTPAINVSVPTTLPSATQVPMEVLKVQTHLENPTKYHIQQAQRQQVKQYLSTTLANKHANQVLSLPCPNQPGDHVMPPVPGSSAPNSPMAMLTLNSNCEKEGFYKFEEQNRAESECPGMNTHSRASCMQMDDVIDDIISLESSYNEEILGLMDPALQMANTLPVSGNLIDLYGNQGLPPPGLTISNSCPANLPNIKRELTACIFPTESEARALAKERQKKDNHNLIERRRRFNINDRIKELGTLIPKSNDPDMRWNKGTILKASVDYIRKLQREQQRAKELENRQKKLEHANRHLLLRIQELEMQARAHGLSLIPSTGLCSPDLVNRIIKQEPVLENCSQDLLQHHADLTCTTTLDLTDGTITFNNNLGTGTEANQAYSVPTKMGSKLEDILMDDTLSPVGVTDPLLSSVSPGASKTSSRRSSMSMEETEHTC
FBW7 activator – human FBW7 E3 ligase activation, primary screen; hit rate 0.13% among 650,000; Q969H0; AlphaScreen FBW7–phospho-cyclin E peptide binding, activator screen; normalized activity (activation), % at 26.1 µM; in the data active = normalized activity above about 1.9%;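 note: purified mutant Fbw7 with reduced substrate affinity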
TEAD-YAP block – TEAD-YAP interaction inhibition; hit rate 1.4% among 640,000; HEK-TIYL cells, TEAD-Gal4/YAP UAS-luciferase luminescence; inhibition, % at 9.12 µM; in the data active = inhibition above about 32%;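 note: 0% = median of test compound wells and 100% = reference inhibitor wells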
GPR151 activ – human GPR151 activation; PathHunter beta-arrestin GPR151 cells, luminescence; activation, % at 11.2 µM; hit rate 1% among 650,000; AID 1508602; in the data active = activation above about 4.9%;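 note: 0% = median of compound wells and 100% = cells with positive control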
* = called active by the depositor; . = no result shown.

SMILES | MITF inh | FBW7 activator | TEAD-YAP block | GPR151 activ
Nc1ncc(Br)cc1S(=O)(=O)N1CCN(Cc2ccccc2)CC1 | -0.5 | 0.1 | 7.3 | -1.4
CCC(=O)NC(c1ccc(OC)c(OC)c1)c1ccc2cccnc2c1O (stereo not drawn) | 59.0* | -1.5 | 86.7* | -0.9
Nc1cccc(-c2nc(Nc3ccccc3)c3ncn(-c4ccsc4)c3n2)c1 | 1.1 | 0.0 | 49.4* | -0.1
Cc1ccc(N2C(N)=C(C#N)C(c3ccc4c(c3)OCO4)C3=C2CC(C)(C)CC3=O)cc1 (stereo not drawn) | -10.6 | -0.3 | 41.8* | -1.6
CCOc1ccccc1-n1c(=S)sc2c(=O)n(-c3ccccc3)c(SCC(=O)Nc3cccc(OC)c3)nc21 | 6.7 | 0.0 | 8.9 | 0.4
COc1ccc(CN2CCN(C3CCCC(C)C3)CC2)c(OC)c1 (stereo not drawn) | 32.6 | 0.1 | 6.4 | 0.5
CC(=O)N(/N=C1\Sc2ccccc2C1=O)c1ccccc1I | 29.3 | -0.2 | 76.0* | -0.8
CC1=C(C)CC2C(=O)N(c3ccc(C)cc3C)C(=O)C2C1 (stereo not drawn) | -4.2 | -0.1 | -1.0 | -0.6
CCOC(=O)c1[nH]c(C)c(C(=O)Nc2ccc(OC)cc2OC)c1C | 5.6 | 0.0 | 44.3* | 1.5
CC(C)CN1C(=O)C(=O)N(CC(=O)c2ccc3c(c2)OCCO3)C1=O | 12.9 | 0.3 | -18.3 | -0.2
O=C(OC1CCCCC1)C(O)C1CCCCC1=O (stereo not drawn) | 5.8 | -0.1 | 4.2 | 0.7
O=C(CNC(=O)C1CCCCC1)NNC(=O)Cc1c[nH]c2ccccc12 | -0.4 | 0.1 | 1.7 | 1.1
Nc1nc(SCC(=O)Nc2ccc(F)cc2)n[nH]1 | -0.6 | -0.1 | 12.1 | 0.8
Clc1cccc(-c2cnc3ccc(NC4CCOCC4)nn23)c1 | -10.5 | 0.0 | 33.6* | 0.0
COc1ccc(S(=O)(=O)Nc2cccc(-n3cnnn3)c2C)cc1Br | -5.3 | 0.1 | -1.7 | 3.1
COc1cccc(NS(=O)(=O)c2cc(C(=O)N3CCN(Cc4ccccc4)CC3)ccc2NCCc2ccc(OC)c(OC)c2)c1 | 2.6 | -0.1 | 52.1* | -0.4
CCn1c(C)cc(/C=C/c2oc3ccccc3[n+]2CC)c1C | 19.5 | 0.1 | -5.5 | -2.5
CC1=CCC(C(=O)Nc2ccccc2)C(c2ccc(Br)cc2)C1 (stereo not drawn) | -2.7 | 0.5 | 1.8 | 1.0
Cc1ccc2ncnc(NCCc3ccccc3)c2c1 | 11.0 | -0.3 | 49.6* | 0.6
O=C(O)c1cc(=O)c(O)c2c(O)c(O)c(O)cc2c1 | 89.1* | -0.2 | -0.6 | 0.2
CN(Cc1cccs1)S(=O)(=O)c1cccc(Br)c1 | 9.1 | 0.0 | 5.1 | -0.2
CCOC(=O)c1c(/N=c2\oc3c(OC)cccc3cc2C(=O)Nc2cccc(C)c2)sc2c1CCCC2 | 8.9 | 0.1 | -1.1 | -1.1
NC(=O)c1c(NC(=O)c2nc3ccccc3s2)sc2c1CCCCC2 | 14.9 | 0.4 | 61.5* | -1.8
CCc1n[n+](CC(=O)c2ccc3c(c2)OCCO3)c(N)s1 | -10.0 | 0.1 | 62.6* | -7.7
Oc1ccc(CCNc2nc(-c3cccs3)nc3c2ncn3-c2ccccc2)cc1 | 14.4 | -0.2 | 11.4 | -1.6
SMILES | MITF inh | FBW7 activator | TEAD-YAP block | GPR151 activ
COC(=O)c1ccccc1NC(=O)Nc1ccc(Cl)cc1 | 20.7 | 0.0 | 3.0 | -1.5
CS(=O)(=O)N1CCN(C(=S)NCc2ccc(F)cc2)CC1 | 5.5 | 0.1 | 4.1 | -0.6
Nc1ccc(N2C(=O)c3ccc(N)cc3C2=O)cc1 | 8.0 | 0.0 | 34.4* | 0.2
Cc1cnc(Nc2ccc(-n3ccnc3)cc2)nc1Nc1ccc(N2CCOCC2)cc1 | 5.0 | -0.3 | 51.2* | -1.2
C=CCn1c(=O)c2c(nc3n(-c4ccc(Cl)cc4)c(C)c(C)n23)n(C)c1=O | 12.5 | 0.3 | 11.4 | -1.0
COc1cc(/C=N/NC(=O)c2cccc(NC(C)=O)c2)cc(Cl)c1O | 62.6* | -0.5 | -0.5 | 0.0
Cc1cc(C)c(C#N)c(Nc2ccc(Cl)cc2Cl)n1 | -11.2 | 0.2 | -5.5 | 0.7
Fc1ccccc1CSc1nnnn1-c1ccccc1F | 20.5 | 2.3* | -12.5 | -0.9
CCc1ccc(CN2CCC(C(=O)N3CCN(CC)CC3)CC2)cc1 | 44.9 | 0.0 | -2.7 | -0.1
Cc1cc(NC(=O)c2ccc(S(=O)(=O)NC3CC3)cc2)c2cc(F)cc(F)c2n1 | -11.4 | -0.5 | 47.9* | -0.6
c1cc(Nc2nc(NC3CC3)c3ncn(-c4ccsc4)c3n2)ncn1 | 7.2 | 7.4* | -25.0 | 0.4
COC(=O)c1ccccc1OCCCOc1ccc(C)cc1OC | 12.6 | 0.5 | -12.0 | -1.9
O=C(CCl)NCCOc1ccccc1 | -8.8 | -0.1 | 35.6* | -0.2
Cc1noc(C)c1-c1nc2ncnc(Nc3ccc(N4CCOCC4)cc3)c2[nH]1 | 13.2 | -0.3 | 32.6* | -1.2
COc1ccc(-n2ncc3c(Nc4ccc(F)cc4)ncnc32)cc1 | -0.1 | -0.1 | -2.5 | 3.7
CSc1ccccc1NC(=O)/C=C/c1ccc([N+](=O)[O-])o1 | 1.6 | -0.2 | 55.7* | -0.7
O=C(Oc1cccc(-c2cnc3ccccc3n2)c1)c1ccco1 | 1.6 | -0.3 | 42.9* | -0.7
O=C(Nc1ccc(Cl)cn1)c1ccccc1[N+](=O)[O-] | -8.2 | 0.0 | 43.0* | -0.3
COC(=O)C1=C(C)NC(=O)NC1c1cc(Br)c(OC)c(OC)c1 (stereo not drawn) | -12.8 | 0.0 | -8.3 | -2.1
O=c1oc2ccccc2cc1-c1cn(-c2ccccc2F)c(=S)[nH]1 | -3.5 | 0.0 | 67.6* | -1.3
Cc1[nH]c2ccc(OC(F)(F)F)cc2c1CCNC(=O)c1cc([N+](=O)[O-])ccc1Cl | 5.7 | -0.2 | 66.1* | 0.2
COc1cccc(-c2cc(C(=O)N3CCCC3)no2)c1 | 10.1 | 0.1 | 37.8* | -3.8
CCOC(=O)CSc1nc2c(sc(=S)n2-c2ccc(Cl)c(C)c2)c(=O)n1-c1ccccc1OC | 24.9 | 2.1* | -8.6 | 0.8
CC(=O)c1ccc(C(=O)NCCOc2ccccc2)cc1 | 0.1 | 0.8 | 67.8* | -4.9
COc1ccc(CC(=O)NCc2ccsc2)cc1 | 6.0 | 0.1 | 34.7* | 1.8
O=C(/C=C/Nc1ccc(Br)cc1F)c1ccccc1 | -2.7 | 0.1 | 83.7* | -2.1
NC(=O)c1sc2nc3cc4c(cc3cc2c1N)OCO4 | -4.0 | -0.1 | 72.7* | -1.7
C=C(C)C(=O)OC[C@@H]1CN2[C@@H](CC[C@@H](C)[C@@H]2c2ccc(Br)cc2)C(=O)O1 | 23.3 | -0.1 | . | -0.8
Oc1ccccc1-c1ccc2c(-c3ccc(N4CCNCC4)cc3)[nH]nc2n1 | 7.9 | 0.0 | 61.4* | 0.5
C=CCN(C(=O)c1csnn1)C(C(=O)NC(C)(C)C)c1ccc(CC)cc1 (stereo not drawn) | 8.3 | 0.2 | -13.3 | 1.1
